Data reported in PubChem BioAssay (NCATS).
Records with an inconclusive call do not appear. Calls of active or inactive are those of the source. Unless noted, calls follow the shape of the dose curve; as a rule, active = well fitted curve in the direction sought with a large enough effect; inconclusive = small, poorly fitted or top-dose-only effect, or another doubt; inactive = no such curve, though single readings can be large; an effect the other way counts as inactive or inconclusive.

Columns and labels:
[1] = target: ATP-dependent 6-phosphofructokinase (Trypanosoma brucei brucei) (UniProt O15648); test: qHTS Assay to Find Inhibitors of T. brucei phosphofructokinase: hit validation (AID 492961);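 also: luminescence reports ADP formed as PFK phosphorylates fructose-6-phosphate with ATP; % is scaled to controls: 0 for no effect and ±100 for the full control effect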
Procedure, shortened: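 ADP-Glo luminescence read-out of ADP formed by 1.25 nM PFK from 0.1 mM ATP and 0.5 mM F6P (TEA pH 8.0, 45 min, RT). Compounds titrated; activity normalized to no-enzyme and full-enzyme controls.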

AS120 = test: qHTS profiling for inhibitors of Plasmodium falciparum proliferation (AID 504749);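 also: 0% = DMSO vehicle and full inhibition = artemisinin control; nearly all actives have a fitted effect of over 60% in size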; conditions: P. falciparum in erythrocytes, SYBR Green DNA, 72 h; series mostly up to 28.7 µM
Procedure, shortened: (§1)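 In a 72 h erythrocytic culture (37 C, humidified, 5% CO2) at 2.5% hematocrit and 0.3% starting parasitemia, compounds were tested; SYBR Green I in detergent lysis buffer stained parasite DNA overnight.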

ATS189 = test: as above; conditions: P. falciparum in erythrocytes, SYBR Green DNA, 72 h; series mostly up to 28.7 µM
Procedure, shortened: as §1

CP185 = test: as above; conditions: P. falciparum in erythrocytes, SYBR Green DNA, 72 h; series mostly up to 28.7 µM
Procedure, shortened: as §1

CP191 = test: as above; conditions: P. falciparum in erythrocytes, SYBR Green DNA, 72 h; series mostly up to 28.7 µM
Procedure, shortened: as §1

CP192 = test: as above; conditions: P. falciparum in erythrocytes, SYBR Green DNA, 72 h; series mostly up to 28.7 µM
Procedure, shortened: as §1

CP194 = test: as above; conditions: P. falciparum in erythrocytes, SYBR Green DNA, 72 h; series mostly up to 28.7 µM
Procedure, shortened: as §1

CP201 = test: as above; conditions: P. falciparum in erythrocytes, SYBR Green DNA, 72 h; series mostly up to 28.7 µM
Procedure, shortened: as §1

CP203 = test: as above; conditions: P. falciparum in erythrocytes, SYBR Green DNA, 72 h; series mostly up to 28.7 µM
Procedure, shortened: as §1

CP247 = test: as above; conditions: P. falciparum in erythrocytes, SYBR Green DNA, 72 h; series mostly up to 28.7 µM
Procedure, shortened: as §1

CP286 = test: as above; conditions: P. falciparum in erythrocytes, SYBR Green DNA, 72 h; series mostly up to 28.7 µM
Procedure, shortened: as §1

CP291 = test: as above; conditions: P. falciparum in erythrocytes, SYBR Green DNA, 72 h; series mostly up to 28.7 µM
Procedure, shortened: as §1

DFO2036 = test: as above; conditions: P. falciparum in erythrocytes, SYBR Green DNA, 72 h; series mostly up to 28.7 µM
Procedure, shortened: as §1

P94_40 = test: as above; conditions: P. falciparum in erythrocytes, SYBR Green DNA, 72 h; series mostly up to 28.7 µM
Procedure, shortened: as §1

PC49 = test: as above; conditions: P. falciparum in erythrocytes, SYBR Green DNA, 72 h; series mostly up to 28.7 µM
Procedure, shortened: as §1

TAB109 = test: as above; conditions: P. falciparum in erythrocytes, SYBR Green DNA, 72 h; series mostly up to 28.7 µM
Procedure, shortened: as §1

TAB113 = test: as above; conditions: P. falciparum in erythrocytes, SYBR Green DNA, 72 h; series mostly up to 28.7 µM
Procedure, shortened: as §1

[2] = NFAT Signaling Pathway (AID 444; active = well fitted curve in either direction with a large enough effect, not every such curve was filed as active;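 also: carbachol stimulus at about its EC50 of 1 µM final; % is scaled to controls: 0 for no effect and ±100 for the full control effect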); conditions: Jurkat NFAT-bla M1, carbachol, beta-lactamase ratio, 5 h; at 17.2 µM (top of the series) unless noted
Procedure, shortened: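 Read-out: CCF4 FRET ratio (460 nm/530 nm) after 1 h RT dye loading, used for %activity and AC50 from titration series. Cells: Jurkat NFAT-β-lactamase/M1 line, treated with compound plus 1 uM carbachol for 5 h, 37 °C.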

[3] = Stat Signaling Pathway (AID 446; active = well fitted curve in either direction with a large enough effect, not every such curve was filed as active;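 also: ME-180 cervical cancer cells given 40 pM IL-6 alongside compound; SIE-controlled beta-lactamase reporter measured as 460/530 nm FRET emission ratio; % is scaled to controls: 0 for no effect and ±100 for the full control effect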); conditions: ME-180 (cervical carcinoma) SIE beta-lactamase reporter, IL-6 stimulated, 5 h; at 17.2 µM (top of the series) unless noted
Procedure, shortened: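 FRET read-out (405 nm excitation, 460/530 nm emission) of a beta-lactamase reporter under a STAT-inducible element in ME-180 cervical carcinoma cells. Cells with compound receive 40 pM IL-6 for 5 h. Values are normalised to AC90 stimulation and AC90 JAK-inhibitor controls.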

[4] = target: Glucocorticoid receptor (Homo sapiens) (UniProt P04150); test: GR-GFP Redistribution (AID 450;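 active = compounds whose dose series gives a full or clear partial fitted curve of increased nuclear translocation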; also: potency is read from the fitted curve at half-maximal effect)
Sequence of Glucocorticoid receptor (Homo sapiens) (P04150 whole entry, looked up): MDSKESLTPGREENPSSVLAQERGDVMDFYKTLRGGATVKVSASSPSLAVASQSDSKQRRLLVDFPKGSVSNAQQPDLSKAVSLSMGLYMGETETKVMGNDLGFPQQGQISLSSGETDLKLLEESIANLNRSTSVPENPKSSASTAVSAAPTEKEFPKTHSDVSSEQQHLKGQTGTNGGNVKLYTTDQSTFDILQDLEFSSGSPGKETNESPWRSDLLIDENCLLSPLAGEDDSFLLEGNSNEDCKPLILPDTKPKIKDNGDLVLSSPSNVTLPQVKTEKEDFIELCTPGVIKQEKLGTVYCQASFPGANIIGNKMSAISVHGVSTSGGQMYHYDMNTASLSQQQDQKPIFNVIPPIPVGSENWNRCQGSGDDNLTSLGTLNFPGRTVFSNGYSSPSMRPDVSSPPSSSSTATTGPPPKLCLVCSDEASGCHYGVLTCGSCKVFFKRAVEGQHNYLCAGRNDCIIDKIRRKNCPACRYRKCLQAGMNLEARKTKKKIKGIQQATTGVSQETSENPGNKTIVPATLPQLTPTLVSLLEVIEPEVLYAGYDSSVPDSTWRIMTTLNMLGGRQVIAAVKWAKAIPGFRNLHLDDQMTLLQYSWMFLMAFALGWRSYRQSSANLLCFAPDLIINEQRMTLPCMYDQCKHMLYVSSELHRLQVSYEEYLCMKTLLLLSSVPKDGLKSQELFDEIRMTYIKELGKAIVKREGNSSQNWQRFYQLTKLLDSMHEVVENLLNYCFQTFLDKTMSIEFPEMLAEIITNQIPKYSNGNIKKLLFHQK

Sequence of ATP-dependent 6-phosphofructokinase (Trypanosoma brucei brucei) (O15648 whole entry, looked up): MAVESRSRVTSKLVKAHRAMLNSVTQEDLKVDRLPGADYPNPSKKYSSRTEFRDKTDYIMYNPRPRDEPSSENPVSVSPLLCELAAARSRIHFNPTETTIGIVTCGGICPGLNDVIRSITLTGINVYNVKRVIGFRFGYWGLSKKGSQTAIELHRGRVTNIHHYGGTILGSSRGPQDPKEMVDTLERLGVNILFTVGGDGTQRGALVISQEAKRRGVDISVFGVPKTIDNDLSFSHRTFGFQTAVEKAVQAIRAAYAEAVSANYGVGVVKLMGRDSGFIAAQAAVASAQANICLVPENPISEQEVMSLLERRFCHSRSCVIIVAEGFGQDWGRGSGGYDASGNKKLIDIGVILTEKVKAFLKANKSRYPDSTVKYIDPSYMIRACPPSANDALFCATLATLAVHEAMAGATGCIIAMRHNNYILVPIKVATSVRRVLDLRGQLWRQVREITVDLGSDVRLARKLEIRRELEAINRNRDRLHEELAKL

CN1[C@H]2CC(OC(=O)[C@H](CO)c3ccccc3)C[C@H]1[C@H]1O[C@H]12 (stereo partly drawn)
inactive: Potency [1] | Potency (AS120) | Potency (ATS189) | Potency (CP185) | Potency (CP191) | Potency (CP192) | Potency (CP194) | Potency (CP201) | Potency (CP203) | Potency (CP247) | Potency (CP286) | Potency (CP291) | Potency (DFO2036) | Potency (P94_40) | Potency (PC49) | Potency (TAB109) | Potency (TAB113)

CCOc1ccc(C2C(C#N)=C(N)Oc3cc(C)n(CCN4CCOCC4)c(=O)c32)cc1OCC (stereo not drawn)
inactive: activity change, negative = inhibition [2] 7.01% | activity, negative = inhibition [3] 0.201% | Potency [4] > 20.6 µM

CCOC(=O)c1c(-c2cccs2)csc1NC(=O)c1ccncc1
inactive: activity change, negative = inhibition [2] 27.6% | activity, negative = inhibition [3] 1.61% | Potency [4] > 20.6 µM
